# Some of the results follow. Activity calls are given as the source filed them.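 Rule for the calls, unless noted: active = mean inhibition of the reporter signal across four replicates at the single tested dose of 50% or more; inactive = the rest.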
# Test: HIF-2a reporter inhibitor retest, confirmation, luminescence, 786-0 RCC cells (AID 651580;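 active = mean inhibition across four replicates of at least 40 percent at the single tested concentration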)
# Settings: HIF-2a luciferase reporter luminescence, overnight, at 18.8 µM, stronger effect = higher value
row,SMILES,inhibition
1,COC(=O)CCNc1ccc2c(c1)OCCO2,50.7% (active)
2,Cc1cccc(C(=O)Nc2ccc(CC(=O)O)cc2)c1,53% (active)
3,O=C(CN1CCN(C2CCS(=O)(=O)C2)CC1)N1N=C(c2ccc(Cl)cc2)CC1c1ccco1 (stereo not given),-11% (inactive)
4,Cc1ccccc1C(CC(=O)c1cccs1)C(C#N)C#N (stereo not given),28.4% (inactive)
5,CC(C)C[C@@H](N)c1nnc(SCC(=O)c2ccc(Cl)cc2)o1,80% (active)
6,CCOc1cc(/C=C(/C#N)c2ccc(Cl)cc2)cc(Cl)c1OCC(=O)O,98.1% (active)
7,N#C/C(=C/c1cccc([N+](=O)[O-])c1)c1nnc2n1CCCCC2,23.5% (inactive)
8,COC(=O)c1c(NC(=O)CCCC(=O)O)sc2c1CCCCC2,41.2% (active)
9,CS(=O)(=O)N(Cc1ccc(Cl)cc1)c1ccc(C(=O)NCCSCc2ccco2)cc1,-0.82% (inactive)
10,O=C1C=C(c2ccc(Cl)cc2)C(=O)N1Nc1ccccc1,95.2% (active)
11,COc1cccc2c(C)c(C(=O)O)[nH]c12,35.5% (inactive)
12,CCN(CC)CCCC(C)n1c2nc(=O)[nH]c(=O)c-2nc2cc(Cl)ccc21 (stereo not given),97.9% (active)
13,Cc1cc(Cl)c(S(=O)(=O)Nc2ccc3c(c2)OCCO3)cc1OCC(N)=O,46.5% (active)
14,CCN1CCC(O)(/C=C/c2ccc(C)cc2)C(C(=O)/C=C/c2ccc(C)cc2)C1 (stereo not given),5.88% (inactive)
15,CCN1CCN(CCNC(=O)c2ccc3c(c2)NC(=O)/C(=C\c2cccc(Cl)c2)S3)CC1,-18.3% (inactive)
16,CCOc1ccc(CNC(=O)C2CCCN(c3nnc(C)c4c(C)n(-c5ccccc5)nc34)C2)cc1 (stereo not given),6.1% (inactive)
17,O=S(=O)([N-]c1nc2ccccc2nc1-[n+]1ccc(Cc2ccccc2)cc1)c1ccc(Br)s1,-48.2% (inactive)
18,O=C(Nc1ccccc1)c1nnsc1S(=O)(=O)c1ccc(Cl)cc1,47.1% (active)
19,Cc1coc2c(O)cc3c(c12)OC1(N2CCCCC2)C(=O)NCCCC31 (stereo not given),1.41% (inactive)
20,CC[C@@H]1Cc2cc(O)ccc2C2=C1c1ccc(O)cc1C[C@H]2CC,54.5% (active)
21,CCOC(=O)C(=Cc1ccccc1OC)C(=O)OCC,57.5% (active)
22,O=[N+]([O-])/C=C/c1ccc2c(ccn2Cc2ccccc2)c1,45.4% (active)
23,COc1ccc(-c2oc3ncnc(NCCCO)c3c2-c2ccc(OC)cc2)cc1,37.9% (inactive)
24,OCCN1CCN(C(=S)c2ccc(-c3ccccc3)cc2)CC1,93% (active)
25,CC(C)(C)c1cc(C(=O)N/N=C/c2ccc([N+](=O)[O-])s2)n[nH]1,74.6% (active)

# Test: HIF-1a luciferase reporter signal reduction – MiaPaCa-2 cells, single concentration, counter-screen for HIF-2a inhibitor project, confirmation (AID 651589)
# Settings: MiaPaCa-2 HIF-1a luciferase reporter, desferoxamine, overnight; at 18.8 µM; stronger effect = higher value
row,SMILES,inhibition
1,COC(=O)CCNc1ccc2c(c1)OCCO2,56.6% (active)
2,Cc1cccc(C(=O)Nc2ccc(CC(=O)O)cc2)c1,44.8% (inactive)
3,O=C(CN1CCN(C2CCS(=O)(=O)C2)CC1)N1N=C(c2ccc(Cl)cc2)CC1c1ccco1 (stereo not given),74.8% (active)
4,Cc1ccccc1C(CC(=O)c1cccs1)C(C#N)C#N (stereo not given),100% (active)
5,CC(C)C[C@@H](N)c1nnc(SCC(=O)c2ccc(Cl)cc2)o1,-10.2% (inactive)
6,CCOc1cc(/C=C(/C#N)c2ccc(Cl)cc2)cc(Cl)c1OCC(=O)O,91.2% (active)
7,N#C/C(=C/c1cccc([N+](=O)[O-])c1)c1nnc2n1CCCCC2,11.7% (inactive)
8,COC(=O)c1c(NC(=O)CCCC(=O)O)sc2c1CCCCC2,27.3% (inactive)
9,CS(=O)(=O)N(Cc1ccc(Cl)cc1)c1ccc(C(=O)NCCSCc2ccco2)cc1,45.5% (inactive)
10,O=C1C=C(c2ccc(Cl)cc2)C(=O)N1Nc1ccccc1,41% (inactive)
11,COc1cccc2c(C)c(C(=O)O)[nH]c12,37.3% (inactive)
12,CCN(CC)CCCC(C)n1c2nc(=O)[nH]c(=O)c-2nc2cc(Cl)ccc21 (stereo not given),50% (inactive)
13,Cc1cc(Cl)c(S(=O)(=O)Nc2ccc3c(c2)OCCO3)cc1OCC(N)=O,52.6% (active)
14,CCN1CCC(O)(/C=C/c2ccc(C)cc2)C(C(=O)/C=C/c2ccc(C)cc2)C1 (stereo not given),105% (active)
15,CCN1CCN(CCNC(=O)c2ccc3c(c2)NC(=O)/C(=C\c2cccc(Cl)c2)S3)CC1,108% (active)
16,CCOc1ccc(CNC(=O)C2CCCN(c3nnc(C)c4c(C)n(-c5ccccc5)nc34)C2)cc1 (stereo not given),-3.66% (inactive)
17,O=S(=O)([N-]c1nc2ccccc2nc1-[n+]1ccc(Cc2ccccc2)cc1)c1ccc(Br)s1,79.1% (active)
18,O=C(Nc1ccccc1)c1nnsc1S(=O)(=O)c1ccc(Cl)cc1,-5.15% (inactive)
19,Cc1coc2c(O)cc3c(c12)OC1(N2CCCCC2)C(=O)NCCCC31 (stereo not given),107% (active)
20,CC[C@@H]1Cc2cc(O)ccc2C2=C1c1ccc(O)cc1C[C@H]2CC,104% (active)
21,CCOC(=O)C(=Cc1ccccc1OC)C(=O)OCC,75.7% (active)
22,O=[N+]([O-])/C=C/c1ccc2c(ccn2Cc2ccccc2)c1,104% (active)
23,COc1ccc(-c2oc3ncnc(NCCCO)c3c2-c2ccc(OC)cc2)cc1,82.4% (active)
24,OCCN1CCN(C(=S)c2ccc(-c3ccccc3)cc2)CC1,69.1% (active)
25,CC(C)(C)c1cc(C(=O)N/N=C/c2ccc([N+](=O)[O-])s2)n[nH]1,98.4% (active)

# From PubChem BioAssay
